{
  "source": "PubChem BioAssay (NCATS)",
  "key": {"[1]": {"test": "Counterscreen qHTS for small molecule stabilizers of the endoplasmic reticulum resident proteome: GLuc-NoTag assay (AID 1508627); note: potency is the fitted concentration of half-maximal effect", "procedure,_shortened": "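SH-SY5Y cells stably expressing constitutively secreted GLuc (no SERCaMP tag) were pre-incubated 5 h, treated with compound for 19 h, then 100 nM thapsigargin for 4 h at 37C; medium GLuc read by coelenterazine luminescence.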"}, "[2]": {"test": "Confirmatory qHTS for small molecule stabilizers of the endoplasmic reticulum resident proteome: Secreted ER Calcium Modulated Protein (SERCaMP) assay (AID 1508628); note: nearly all actives have a fitted effect of over 40% in size; note: potency is the fitted concentration of half-maximal effect", "procedure,_shortened": "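We seeded SH-SY5Y-GLuc-SERCaMP cells, added compounds (three concentrations in the primary run, eleven up to 76.6 uM in confirmation), incubated 16 h, depleted ER calcium with thapsigargin, and read luciferase 4 h later.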"}, "[3]": {"test": "Cell Viability qHTS for small molecule stabilizers of the endoplasmic reticulum resident proteome (AID 1508629);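 note: compound exposure about 46 h in total before the viability read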; note: potency is the fitted concentration of half-maximal effect;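 for max response: human SH-SY5Y neuroblastoma cells carrying the GLuc-SERCaMP reporter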", "settings": "cell viability counter-screen, 100 nM thapsigargin for final 4 h"}, "[4]": {"test": "Primary qHTS for small molecule stabilizers of the endoplasmic reticulum resident proteome: Secreted ER Calcium Modulated Protein (SERCaMP) assay (AID 1508630)", "procedure,_shortened": "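GLuc-SERCaMP-expressing SH-SY5Y cells, pretreated 16 h with compound, are challenged with thapsigargin to empty ER calcium stores; after 4 h, coelenterazine is added directly to the medium and luminescence is imaged.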"}, "[5]": {"test": "A High-Content qHTS Against Drug Library for the Identification of Small Molecules that Inhibit DYT1 Early Onset Primary Dystonia-Associated Cell Pathology (AID 1645839; calls by dose curve; note: potency is the fitted concentration of half-maximal effect; for % pathology change, negative = correction: series mostly up to about 46 µM)", "procedure,_shortened": "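Readout: %pathology, the punctate EGFP-TorsinA distribution from imaging, as the primary channel and cell count as the toxicity counterscreen. HEK293 Flp-In cells expressing delE TorsinA were induced with tetracycline and treated with compound for 48 h.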"}, "Papain (Carica papaya)": {"target": "Papain (Carica papaya) (UniProt P00784)", "sequence (P00784 whole entry, looked up)": "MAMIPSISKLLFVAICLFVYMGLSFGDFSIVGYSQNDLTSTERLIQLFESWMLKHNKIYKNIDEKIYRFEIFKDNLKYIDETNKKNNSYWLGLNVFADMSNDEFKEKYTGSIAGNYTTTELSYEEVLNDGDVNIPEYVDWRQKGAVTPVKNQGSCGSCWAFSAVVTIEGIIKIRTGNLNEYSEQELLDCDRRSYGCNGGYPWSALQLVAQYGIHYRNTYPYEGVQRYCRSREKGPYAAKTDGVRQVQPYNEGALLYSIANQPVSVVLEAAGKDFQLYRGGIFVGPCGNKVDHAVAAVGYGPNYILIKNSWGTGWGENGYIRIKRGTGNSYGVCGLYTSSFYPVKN", "test": "Primary qHTS assay for inhibitors of the protease papain (AID 1645873);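 note: papain turnover of Z-FR-AMC read as the AMC fluorescence gain over 10 min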; note: potency is the fitted concentration of half-maximal effect; for activity change, negative = inhibition: series mostly up to about 50 µM"}, "[6]": {"target": "Cytochrome P450 2D6 (Homo sapiens) (UniProt P10635)", "sequence (P10635 whole entry, looked up)": "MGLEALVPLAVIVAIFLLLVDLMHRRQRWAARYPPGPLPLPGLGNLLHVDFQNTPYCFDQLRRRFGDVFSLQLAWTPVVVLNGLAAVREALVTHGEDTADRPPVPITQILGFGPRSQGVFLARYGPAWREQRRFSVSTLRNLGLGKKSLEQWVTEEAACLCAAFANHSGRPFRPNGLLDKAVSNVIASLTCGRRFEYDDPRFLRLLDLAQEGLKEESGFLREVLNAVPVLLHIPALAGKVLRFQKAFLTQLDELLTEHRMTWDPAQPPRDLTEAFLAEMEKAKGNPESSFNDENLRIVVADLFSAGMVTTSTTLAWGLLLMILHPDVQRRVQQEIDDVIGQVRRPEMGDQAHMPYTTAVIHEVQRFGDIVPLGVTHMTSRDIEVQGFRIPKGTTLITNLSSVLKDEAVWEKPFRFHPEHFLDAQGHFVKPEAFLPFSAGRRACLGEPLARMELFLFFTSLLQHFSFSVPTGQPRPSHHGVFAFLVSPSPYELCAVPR", "test": "Cytochrome P450 family 2 subfamily D member 6 (CYP2D6) small molecule antagonists: luciferase biochemical (cell-free) qHTS assay (AID 1645840; active = well fitted curve in the direction sought with a large enough effect in the repeat runs; an effect the other way counts as inactive or inconclusive; note: nearly all actives have a fitted effect of over 55% in size; note: potency is the fitted concentration of half-maximal effect; for activity change, negative = inhibition: series mostly up to about 57 µM)", "procedure,_shortened": "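P450-Glo luminescent screen: recombinant CYP2D6 enzyme–proluciferin substrate mix preincubated with compound 10 min at room temperature, then NADPH regeneration added for 1 h at room temperature. Detection reagent added for 20 min; luciferin light read as relative luminescence units.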"}, "[7]": {"target": "Cytochrome P450 2C9 (Homo sapiens) (UniProt P11712)", "sequence (P11712 whole entry, looked up)": "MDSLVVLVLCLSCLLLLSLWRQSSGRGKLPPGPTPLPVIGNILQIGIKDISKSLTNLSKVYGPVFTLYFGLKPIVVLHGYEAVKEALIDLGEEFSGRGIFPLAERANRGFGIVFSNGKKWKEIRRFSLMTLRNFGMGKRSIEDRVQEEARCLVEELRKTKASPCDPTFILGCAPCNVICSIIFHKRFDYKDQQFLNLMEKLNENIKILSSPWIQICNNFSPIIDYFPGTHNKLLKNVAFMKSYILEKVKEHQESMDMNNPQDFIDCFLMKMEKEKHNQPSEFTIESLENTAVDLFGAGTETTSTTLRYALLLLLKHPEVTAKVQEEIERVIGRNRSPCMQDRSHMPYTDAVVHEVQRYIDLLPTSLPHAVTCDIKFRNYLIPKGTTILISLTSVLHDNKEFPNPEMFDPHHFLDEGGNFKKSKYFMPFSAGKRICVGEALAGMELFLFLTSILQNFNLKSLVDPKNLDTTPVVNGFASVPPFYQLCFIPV", "test": "Cytochrome P450 family 2 subfamily C member 9 (CYP2C9) small molecule antagonists: luciferase biochemical (cell-free) qHTS assay (AID 1645842; active = well fitted curve in the direction sought with a large enough effect in the repeat runs; an effect the other way counts as inactive or inconclusive; note: nearly all actives have a fitted effect of over 55% in size; note: potency is the fitted concentration of half-maximal effect; for activity change, negative = inhibition: series mostly up to about 57 µM)", "procedure,_shortened": "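Luminescence, after 20 min with luciferin detection reagent, reflected CYP2C9 turnover during a 1 h NADPH-driven reaction at 37C. Enzyme-substrate mix contained 0.4% bovine serum albumin and was preincubated with compound 10 min at room temperature.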"}, "[8]": {"target": "Cytochrome P450 3A4 (Homo sapiens) (UniProt P08684)", "sequence (P08684 whole entry, looked up)": "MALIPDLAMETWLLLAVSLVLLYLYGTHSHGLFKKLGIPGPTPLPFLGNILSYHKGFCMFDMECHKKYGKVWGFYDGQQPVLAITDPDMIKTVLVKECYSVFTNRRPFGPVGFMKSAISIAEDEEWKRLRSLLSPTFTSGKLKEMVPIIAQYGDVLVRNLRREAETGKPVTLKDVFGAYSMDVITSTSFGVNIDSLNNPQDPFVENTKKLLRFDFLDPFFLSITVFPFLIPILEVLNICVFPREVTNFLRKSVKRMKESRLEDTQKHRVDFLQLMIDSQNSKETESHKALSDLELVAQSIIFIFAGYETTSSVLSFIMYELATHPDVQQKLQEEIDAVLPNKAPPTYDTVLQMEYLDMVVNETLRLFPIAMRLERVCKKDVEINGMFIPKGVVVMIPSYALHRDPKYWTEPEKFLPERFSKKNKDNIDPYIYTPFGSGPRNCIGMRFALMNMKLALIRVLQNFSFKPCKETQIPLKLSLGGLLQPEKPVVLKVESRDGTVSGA", "test": "Cytochrome P450 family 3 subfamily A member 4 (CYP3A4) small molecule antagonists: luciferase qHTS assay (AID 1645841; active = well fitted curve in the direction sought with a large enough effect in the repeat runs; an effect the other way counts as inactive or inconclusive; note: nearly all actives have a fitted effect of over 45% in size)", "procedure,_shortened": "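P450-Glo CYP3A4 enzyme with proluciferin substrate was preincubated with DMSO-dissolved compounds for 10 min at room temperature. NADPH regeneration solution started a 1 h reaction. Detection reagent stopped it, and luminescence was read after 20 min.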"}},
  "note": "Where “and” joins values, the source holds several entries; their conditions need not be identical. Identical values can stand only once. Results filed as inconclusive are left out. Where a call stands in place of a potency, no number is given. Some compounds were tested as several samples or in several runs, with calls that do not always agree. Calls of active or inactive are those of the source. Unless noted, calls come from the whole dose curve; as a rule, active = well fitted curve in the direction sought with a large enough effect; inconclusive = small, poorly fitted or top-dose-only effect, or another doubt; inactive = no such curve, though single readings can be large; an effect the other way counts as inactive or inconclusive.",
  "data": [
    {"molecule": "CNCCC(Oc1ccc(C(F)(F)F)cc1)c1ccccc1", "note": "(stereo not given)", "values": [
      {"measurement": "Potency", "setting": "[1]", "value": "44.7 µM (active)"},
      {"measurement": "Potency", "setting": "[2]", "value": "inactive"},
      {"measurement": "Potency", "setting": "[3]", "value": "25.1 µM (active)"},
      {"measurement": "Potency", "setting": "[4]", "value": "inactive"},
      {"measurement": "Potency", "setting": "[5]", "value": "12.6 µM (active)"},
      {"measurement": "Potency", "setting": "Papain (Carica papaya)", "value": "inactive"}
    ]},
    {"molecule": "CN1CCN(C2Cc3ccccc3Sc3ccc(Cl)cc32)CC1", "note": "(stereo not given)", "values": [
      {"measurement": "Potency", "setting": "[2]", "value": "17.8 µM (active)"},
      {"measurement": "Potency", "setting": "[6]", "value": "0.121 µM (active)"},
      {"measurement": "Potency", "setting": "[7]", "value": "8.49 µM (active)"},
      {"measurement": "Potency", "setting": "Papain (Carica papaya)", "value": "inactive"}
    ]},
    {"molecule": "CNCCCC1c2ccccc2C=Cc2ccccc21", "values": [
      {"measurement": "Potency", "setting": "[2]", "value": "inactive"},
      {"measurement": "Potency", "setting": "[6]", "value": "3.09 µM (active)"},
      {"measurement": "Potency", "setting": "[7]", "value": "inactive"},
      {"measurement": "Potency", "setting": "Papain (Carica papaya)", "value": "inactive"}
    ]},
    {"molecule": "C[C@@H]1C[C@H]2[C@@H]3C[C@H](F)C4=CC(=O)C=C[C@]4(C)[C@@]3(F)[C@@H](O)C[C@]2(C)[C@@]1(O)C(=O)CO", "values": [
      {"measurement": "Potency", "setting": "[4]", "value": "inactive"},
      {"measurement": "Potency", "setting": "[5]", "value": "inactive"}
    ]},
    {"molecule": "CC(C)(C)[C@]1(O)CCN2C[C@H]3c4ccccc4CCc4cccc(c43)[C@@H]2C1", "values": [
      {"measurement": "Potency", "setting": "[2]", "value": "12.6 µM (active)"},
      {"measurement": "max response", "setting": "[3]", "value": "16.4% (inactive)"},
      {"measurement": "Potency", "setting": "Papain (Carica papaya)", "value": "inactive and 15.8 µM (active)"}
    ]},
    {"molecule": "CCOC(=O)c1ccc(O)cc1", "values": [
      {"measurement": "Potency", "setting": "[4]", "value": "inactive"},
      {"measurement": "Potency", "setting": "[5]", "value": "inactive"}
    ]},
    {"molecule": "C[C@@H]1CC[C@@]2(OC1)O[C@H]1C[C@H]3[C@@H]4CC[C@H]5C[C@@H](O)CC[C@]5(C)[C@H]4CC(=O)[C@]3(C)[C@H]1[C@@H]2C", "values": [
      {"measurement": "activity change, negative = inhibition", "setting": "[4]", "value": "-13.5% [at 3.88 µM] (inactive)"},
      {"measurement": "% pathology change, negative = correction", "setting": "[5]", "value": "-10% [at 4.63 µM] (inactive)"},
      {"measurement": "activity change, negative = inhibition", "setting": "[6]", "value": "8.49% [at 4.83 µM] (inactive)"},
      {"measurement": "activity change, negative = inhibition", "setting": "[8]", "value": "37% [at 4.83 µM] (inactive)"},
      {"measurement": "activity change, negative = inhibition", "setting": "[7]", "value": "5.2% [at 4.83 µM] (inactive)"}
    ]},
    {"molecule": "CC(=O)Nc1ccc(/C=N/NC(N)=S)cc1", "values": [
      {"measurement": "Potency", "setting": "[4]", "value": "inactive"},
      {"measurement": "Potency", "setting": "[5]", "value": "inactive"},
      {"measurement": "Potency", "setting": "[6]", "value": "inactive"}
    ]},
    {"molecule": "Cc1ncc([N+](=O)[O-])n1CC(O)CCl", "note": "(stereo not given)", "values": [
      {"measurement": "Potency", "setting": "[4]", "value": "inactive"},
      {"measurement": "Potency", "setting": "[5]", "value": "inactive"}
    ]},
    {"molecule": "C[C@H](N)[C@H](O)c1cccc(O)c1", "values": [
      {"measurement": "Potency", "setting": "[4]", "value": "inactive"},
      {"measurement": "Potency", "setting": "[5]", "value": "inactive"},
      {"measurement": "Potency", "setting": "[6]", "value": "inactive"},
      {"measurement": "outcome", "setting": "[8]", "value": "inactive"}
    ]}
  ]
}
